Experimental findings from PubChem BioAssay are described below.

“And” between values parts separate entries of the source, which are not always exact repeats. Identical values can stand only once. The source made the active and inactive calls.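 Rule for the calls: active = inhibition above 50%, about 3 SD of the validation set; inactive = the rest.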

For this assay, the target named is Integrin beta-1 (Homo sapiens) + Integrin alpha-4 (Homo sapiens) (UniProt P13612+P05556). Description: inhibition of HUTS-21 binding to VLA-4, pilot screen, VLA-4 allosteric modulator project, U937 cells, HUTS-21 mAb, flow cytometry, validation set (AID 2674).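 Note: antibody binding induced by the VLA-4 ligand LDV present at three times its Kd; 0% = LDV ligand with antibody and no compound and 100% = antibody without LDV.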 The settings on record: HUTS-21 LIBS mAb binding, at 6.7 µM, hits give high values, binding induced by LDV ligand. (In flow cytometry, cells or beads pass a laser one at a time.)
Chain of Integrin beta-1 (Homo sapiens) + Integrin alpha-4 (Homo sapiens) (P05556 whole entry, looked up): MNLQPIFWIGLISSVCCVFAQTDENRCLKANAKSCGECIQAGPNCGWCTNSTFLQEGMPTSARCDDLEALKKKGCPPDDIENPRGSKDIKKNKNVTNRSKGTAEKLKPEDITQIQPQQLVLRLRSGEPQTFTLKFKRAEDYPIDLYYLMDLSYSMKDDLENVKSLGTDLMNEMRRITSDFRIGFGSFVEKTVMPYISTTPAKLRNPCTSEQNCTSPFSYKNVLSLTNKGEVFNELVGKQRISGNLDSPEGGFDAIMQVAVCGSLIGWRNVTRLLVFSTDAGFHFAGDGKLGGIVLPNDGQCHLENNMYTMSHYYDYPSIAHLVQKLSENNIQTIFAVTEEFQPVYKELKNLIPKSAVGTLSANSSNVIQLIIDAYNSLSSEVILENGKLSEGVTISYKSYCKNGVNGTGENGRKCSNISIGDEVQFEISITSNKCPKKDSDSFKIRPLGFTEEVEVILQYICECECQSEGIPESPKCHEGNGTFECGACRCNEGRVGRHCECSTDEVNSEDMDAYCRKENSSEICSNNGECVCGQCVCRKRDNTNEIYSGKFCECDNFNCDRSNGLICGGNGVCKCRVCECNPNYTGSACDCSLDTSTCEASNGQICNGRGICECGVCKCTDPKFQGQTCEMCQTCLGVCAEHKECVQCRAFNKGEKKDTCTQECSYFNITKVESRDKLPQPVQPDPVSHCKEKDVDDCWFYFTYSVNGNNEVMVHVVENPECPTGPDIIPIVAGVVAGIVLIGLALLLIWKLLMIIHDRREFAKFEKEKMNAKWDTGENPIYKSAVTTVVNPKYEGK
Chain of Integrin beta-1 (Homo sapiens) + Integrin alpha-4 (Homo sapiens) (P13612 whole entry, looked up): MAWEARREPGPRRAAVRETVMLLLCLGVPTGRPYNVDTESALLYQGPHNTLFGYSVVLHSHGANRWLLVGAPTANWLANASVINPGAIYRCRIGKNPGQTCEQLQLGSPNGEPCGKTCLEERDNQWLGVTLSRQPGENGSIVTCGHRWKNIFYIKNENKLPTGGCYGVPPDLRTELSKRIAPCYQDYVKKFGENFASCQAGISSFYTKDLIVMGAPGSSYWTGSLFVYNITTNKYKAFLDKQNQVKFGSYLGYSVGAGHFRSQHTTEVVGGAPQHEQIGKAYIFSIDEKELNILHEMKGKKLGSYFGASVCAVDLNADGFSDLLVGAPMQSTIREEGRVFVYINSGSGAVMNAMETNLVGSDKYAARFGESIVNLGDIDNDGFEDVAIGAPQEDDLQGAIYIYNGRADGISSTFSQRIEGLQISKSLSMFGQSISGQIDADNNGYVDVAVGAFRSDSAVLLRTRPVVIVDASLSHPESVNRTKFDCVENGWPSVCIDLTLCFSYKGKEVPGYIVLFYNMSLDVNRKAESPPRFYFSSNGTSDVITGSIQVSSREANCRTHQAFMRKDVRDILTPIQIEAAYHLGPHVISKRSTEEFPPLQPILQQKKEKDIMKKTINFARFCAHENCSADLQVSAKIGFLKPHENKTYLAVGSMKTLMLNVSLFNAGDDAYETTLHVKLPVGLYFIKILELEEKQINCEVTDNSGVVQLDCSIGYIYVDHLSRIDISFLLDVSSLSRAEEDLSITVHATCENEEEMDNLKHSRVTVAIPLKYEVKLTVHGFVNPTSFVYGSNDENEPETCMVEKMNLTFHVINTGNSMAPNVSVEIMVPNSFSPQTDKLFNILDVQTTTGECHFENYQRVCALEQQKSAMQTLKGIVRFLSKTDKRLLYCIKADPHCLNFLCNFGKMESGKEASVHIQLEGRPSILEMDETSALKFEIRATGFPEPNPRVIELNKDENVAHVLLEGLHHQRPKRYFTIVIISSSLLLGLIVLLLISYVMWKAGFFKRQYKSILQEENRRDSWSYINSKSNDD
In the case of `Cc1nc(-c2coc3c(CN(C)C)c(O)ccc3c2=O)cs1`, the inhibition is -26.5% (inactive).
Next, `COCCCN1C(=O)C(=O)/C(=C(/O)c2ccc3c(c2)CC(C)O3)C1c1cccnc1` (centres undefined): 3.14% (inactive); `O=C(Nc1ccccc1C(=O)N1CCCCCC1)c1ccccc1Cl`: -10.3% (inactive).
As for `Fc1ccc(-c2cc(-c3ccccc3)nc(-n3cccn3)n2)cc1`, the inhibition is 6.85% (inactive).
Turning to `NS(=O)(=O)c1cc2c(cc1Cl)NC(C(Cl)Cl)NS2(=O)=O` (centres undefined), the inhibition is 2.29% (inactive).
Regarding `CCC(C(=O)Nc1ccc2c(c1)OCCO2)c1ccccc1` (centres undefined), the inhibition is 8.29% (inactive).
As for `c1ccc(CNc2ncnc3nc[nH]c23)cc1`, the figure is 9.92% (inactive); as for `Cc1cc(/C=N/O)c(C)n1-c1ccc(Br)cc1`, -7.79% (inactive); as for `COc1ccc(/C=C/C(=O)c2cc3cccc(OC)c3oc2=O)cc1`, -11.8% (inactive).
Consider `Cc1ccc(C2=NOC(=O)/C2=C\C=C\c2ccccc2)cc1`, for which the inhibition is 33.8% (inactive).
Take `CCc1ccc(/C=C2\Oc3cc(OC(=O)N4CCOCC4)ccc3C2=O)cc1`: the inhibition is 11.7% (inactive).
In the case of `COc1cc(NC(=S)NN2CCN(C)CC2)cc(OC)c1OC`, the inhibition was 7.85% (inactive).
With `C[C@]12CCC3C(CC=C4C[C@@H](O)CC[C@@]43C)C1CCC2[C@]1(C)CCC(=O)O1` (some centres undefined), the inhibition is 0.94% (inactive).
Next, `COC(=O)c1cc(OC)c(OC)cc1NC(=O)CN1C(=O)c2ccccc2C1=O`: -22.3% (inactive); `c1ccc(CN(CC2=NCCN2)c2ccccc2)cc1`: -56.6% (inactive) and -2.27% (inactive).
Next, `Cc1oncc1C(=O)Nc1ccc(C(F)(F)F)cc1`: 3.99% (inactive); `Cn1cc(C2N3CC4(C)CN2CC(C)(C3)C4=O)c2ccccc21` (centres undefined): 0.58% (inactive).
As for `CCCCOc1cc(C(=O)NCCN(CC)CC)c2ccccc2n1`, the figure is 13.8% (inactive) and 14.2% (inactive).
On to `O=C(CSCc1ccccc1)NCCCN1CCOCC1`, for which the inhibition is 12.3% (inactive).
As for `COC(=O)c1ccc(OCCCCN2CC(C)OC(C)C2)cc1` (centres undefined), the figure is -3.77% (inactive); as for `CCOc1ccc(C(=O)NC(C)C2COc3ccccc3O2)cc1` (centres undefined), 7.4% (inactive); as for `CSCC[C@H](NC(=O)OC(C)(C)C)C(=O)N1CCC(C(=O)N[C@@H](C)C(=O)O)CC1`, 9.71% (inactive).
For the compound `O=C(N/C(=C/C=C\c1ccccc1)C(=O)N1CCOCC1)c1ccc(Br)cc1`, the inhibition is 2.29% (inactive).
As for `COc1ccc2[nH]c(=O)c(CN(C(=O)c3ccco3)C(C)C)cc2c1`, the figure is 4.52% (inactive).
Next, `COc1cc(-c2cccs2)cc(=O)c2c(C)oc(C)c12`: -160% (inactive).
Next, `CCC(=O)O[C@]1(C(=O)CCl)[C@@H](C)C[C@H]2[C@@H]3CCC4=CC(=O)C=C[C@]4(C)[C@@]3(F)[C@@H](O)C[C@@]21C`: -9.13% (inactive); `COCCN(CCOC)Cc1c(C)[nH]c2c(C)c(C)ccc2c1=O`: -2.43% (inactive); `COc1ccccc1/C=C/C(=O)OCCN1CCOCC1`: -8.09% (inactive).
Take `c1ccc(Cn2nnc3cnccc32)cc1`: the inhibition was 4.27% (inactive).
Next, `Nc1cnn(C2OC(CO)C(O)C2O)c(=O)n1` (centres undefined): -13.9% (inactive).
As for `Cc1ccc(C(=O)Nc2ccccc2C(=O)NC(C(=O)O)C(C)C)cc1` (centres undefined), the figure is -19.5% (inactive).
Next, `NC(CO)C(=O)NNCc1ccc(O)c(O)c1O` (centres undefined): 13.7% (inactive); `CC12CCCCN1CCCc1c2[nH]c2ccccc12` (centres undefined): -22.2% (inactive); `CN(C)CCN(Cc1ccc(Cl)cc1)c1ccccn1`: 0.25% (inactive).
Take `CSc1cccc(NC(=O)/C=C/c2ccccc2)c1`: the inhibition is 15.2% (inactive).
As for `Cc1oc2cc(O)cc(O)c2c(=O)c1-c1ccc2c(c1)OCCCO2`, the figure is 14.6% (inactive); as for `CNC(=O)Oc1ccc2c(c1)[C@]1(C)CCN(C)[C@@H]1N2C`, 5.69% (inactive); as for `CCCCNc1ccc(C(=O)OCCN(C)C)cc1`, 5.77% (inactive).
Regarding `O=C(COc1cc(O)c2c(=O)c3ccccc3oc2c1)OCc1ccccc1`, the inhibition is -3.57% (inactive).

The term inhibition denotes the drop in the measured response relative to a control, in per cent.
